In PubChem BioAssay (NCI):
Compounds without any hit were thinned out: in the full panel of roughly 79,000, 15% have a hit. Unmarked numbers belong to inactive results. Active and inactive are the calls of the source. Cut-off read from the data, not from the text of the source: active = growth inhibition above about 70%; inactive = the rest.

Experiments:
[1] = NCI Yeast Anticancer Drug Screen. Data for the mec2-1 strain (AID 157); conditions: S. cerevisiae mec2-1 strain, hits give high values
Method in brief: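 Using mec2-1 yeast: add compound, measure growth, express inhibition versus vehicle-treated cultures.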

[2] = NCI Yeast Anticancer Drug Screen. Data for the rad14 strain (AID 159);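 note: 0% = growth of vehicle-treated control cultures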; conditions: S. cerevisiae rad14 strain growth inhibition, hits give high values
Method in brief: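 Test compounds were applied to a repair-deficient yeast strain. Its growth was then compared with that of cultures given vehicle alone, and inhibition was expressed relative to those controls.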

[3] = NCI Yeast Anticancer Drug Screen. Data for the sgs1 mgt1 strain (AID 161);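 note: 0% = growth of cultures given vehicle only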; conditions: S. cerevisiae sgs1 mgt1 strain, hits give high values
Method in brief: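 Yeast cells carrying a defined DNA-repair defect were exposed to test compounds. Growth inhibition was measured relative to vehicle-treated controls.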

[4] = NCI Yeast Anticancer Drug Screen. Data for the CLN2oe strain (AID 163);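 note: 0% = growth of vehicle-only control cultures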; conditions: S. cerevisiae CLN2oe strain, hits give high values
Method in brief: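 Whole-cell yeast growth assay. A strain engineered for altered cell-cycle control received compound, and inhibition relative to vehicle-treated cultures was recorded.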

[5] = NCI Yeast Anticancer Drug Screen. Data for the cln2 rad14 strain (AID 165);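 note: 0% = growth equal to vehicle treated cultures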; conditions: S. cerevisiae cln2 rad14 strain, hits give high values
Method in brief: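 Yeast strain cln2 rad14, bearing defects in cell cycle control and DNA repair, serves as the test system; values reflect growth inhibition compared with vehicle.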

[6] = NCI Yeast Anticancer Drug Screen. Data for the bub3 strain (AID 167); conditions: S. cerevisiae bub3 mutant strain, hits give high values
Method in brief: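 Yeast carrying a defined mutation is treated with each compound, and growth is compared with that of vehicle-exposed cells to give inhibition.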

[7] = NCI Yeast Anticancer Drug Screen. Data for the wt2 strain (AID 169);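 note: 0% = growth of vehicle-treated yeast cultures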; conditions: S. cerevisiae wt2 strain growth inhibition, hits give high values
Method in brief: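 Treated yeast vs. vehicle-treated yeast: growth inhibition determined.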

[8] = NCI Yeast Anticancer Drug Screen. Data for the mlh1 strain (AID 171);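 note: 0% = growth of vehicle-treated control cultures of the same strain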; conditions: S. cerevisiae mlh1 strain growth inhibition, hits give high values
Method in brief: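 A yeast strain with a defined genetic lesion serves as the test organism. Cultures receive compound or vehicle, and growth is measured.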

[9] = NCI Yeast Anticancer Drug Screen. Data for the sgs1 strain (AID 173);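 note: 0% = growth of vehicle-only control cultures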; conditions: S. cerevisiae sgs1 mutant, hits give high values
Method in brief: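 A genetically defined yeast mutant is incubated with the test compound, and its growth is compared to that of the same strain given vehicle.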

[10] = NCI Yeast Anticancer Drug Screen. Data for the mlh1 rad18 strain (AID 175); conditions: S. cerevisiae mlh1 rad18 strain growth inhibition, hits give high values
Method in brief: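 Steps: expose repair-defective yeast to compound; measure growth; express inhibition against vehicle-treated controls.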

[11] = NCI Yeast Anticancer Drug Screen. Data for the rad18 strain (AID 177); conditions: S. cerevisiae rad18 mutant growth inhibition, hits give high values
Method in brief: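 Measured value is growth inhibition of a yeast strain bearing a DNA repair alteration, referenced to vehicle-treated cells.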

[12] = NCI Yeast Anticancer Drug Screen. Data for the rad52 strain (AID 147);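 note: 0% = growth of vehicle-treated control cultures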; conditions: S. cerevisiae rad52 mutant growth inhibition, hits give high values
Method in brief: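 Here a repair-compromised yeast strain receives each compound; its growth is then quantified and normalised to vehicle-only controls.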

[13] = NCI Yeast Anticancer Drug Screen. Data for the wt1 strain (AID 149);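 note: 0% = growth of vehicle-treated wt1 cultures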; conditions: S. cerevisiae wt1 strain (SPY 50644) growth inhibition, hits give high values
Method in brief: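 wt1 yeast, compound-treated; % growth inhibition vs vehicle control.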

[14] = NCI Yeast Anticancer Drug Screen. Data for the rad50EPP+ strain (AID 151);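 note: 0% = growth of vehicle-treated control cultures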; conditions: S. cerevisiae rad50 mutant strain, hits give high values
Method in brief: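 Read-out is yeast growth inhibition relative to vehicle; cells used were the rad50EPP+ strain.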

[15] = NCI Yeast Anticancer Drug Screen. Data for the mgt1 strain (AID 153); conditions: S. cerevisiae mgt1 mutant growth inhibition, hits give high values
Method in brief: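 Measured: inhibition of mgt1 yeast growth by compound, normalized to vehicle-treated cultures.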

[16] = NCI Yeast Anticancer Drug Screen. Data for the rad50 strain (AID 155);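 note: 0% = growth of vehicle-only cultures of the same strain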; conditions: S. cerevisiae rad50 strain growth inhibition, hits give high values
Method in brief: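 Genetically altered yeast (DNA repair pathway); compound treatment; growth inhibition vs vehicle ctrl.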

[17] = at 5.0 µM (retest, dose inferred, filed as 0.5)
[18] = at 50.0 µM (retest, dose inferred, filed as 5.0)

Structure (SMILES): CC(C)[N+]([O-])(CCCNc1c2ccccc2nc2cccc([N+](=O)[O-])c12)C(C)C
- growth inhibition [1, 17]: 68%
- growth inhibition ([1]; at 11.0 µM): 96% (active)
- growth inhibition ([1]; at 33.0 µM): 98% (active)
- growth inhibition [1, 18]: 99% (active)
- growth inhibition ([1]; at 50.0 µM): 87% (active)
- growth inhibition ([1]; at 100.0 µM): 99% (active)
- growth inhibition ([2]; at 1.2 µM): 50%
- growth inhibition ([2]; at 3.7 µM): 93% (active)
- growth inhibition ([2]; at 11.0 µM): 98% (active)
- growth inhibition ([2]; at 33.0 µM): 99% (active)
- growth inhibition ([2]; at 100.0 µM): 99% (active)
- growth inhibition [3, 17]: 89% (active)
- growth inhibition [3, 18]: 98% (active)
- growth inhibition ([3]; at 50.0 µM): 93.6% (active)
- growth inhibition ([4]; at 1.2 µM): -3%
- growth inhibition ([4]; at 3.7 µM): 2%
- growth inhibition ([4]; at 11.0 µM): 42%
- growth inhibition ([4]; at 33.0 µM): 88% (active)
- growth inhibition ([4]; at 100.0 µM): 95% (active)
- growth inhibition [5, 17]: 96% (active)
- growth inhibition [5, 18]: 99% (active)
- growth inhibition ([5]; at 50.0 µM): 96% (active)
- growth inhibition ([6]; at 1.2 µM): -14%
- growth inhibition ([6]; at 3.7 µM): -8%
- growth inhibition [6, 17]: -2%
- growth inhibition ([6]; at 11.0 µM): 33%
- growth inhibition ([6]; at 33.0 µM): 90% (active)
- growth inhibition [6, 18]: 97% (active)
- growth inhibition ([6]; at 50.0 µM): 11.9%
- growth inhibition ([6]; at 100.0 µM): 98% (active)
- growth inhibition ([7]; at 1.2 µM): 1%
- growth inhibition ([7]; at 3.7 µM): 5%
- growth inhibition ([7]; at 11.0 µM): 24%
- growth inhibition ([7]; at 33.0 µM): 89% (active)
- growth inhibition ([7]; at 100.0 µM): 96% (active)
- growth inhibition ([8]; at 1.2 µM): 3%
- growth inhibition ([8]; at 3.7 µM): 10%
- growth inhibition ([8]; at 11.0 µM): 37%
- growth inhibition ([8]; at 33.0 µM): 91% (active)
- growth inhibition ([8]; at 100.0 µM): 98% (active)
- growth inhibition ([9]; at 1.2 µM): 64%
- growth inhibition ([9]; at 3.7 µM): 84% (active)
- growth inhibition ([9]; at 11.0 µM): 93% (active)
- growth inhibition ([9]; at 33.0 µM): 96% (active)
- growth inhibition ([9]; at 100.0 µM): 97% (active)
- growth inhibition [10, 17]: 92% (active)
- growth inhibition [10, 18]: 98% (active)
- growth inhibition ([10]; at 50.0 µM): 95.2% (active)
- growth inhibition ([11]; at 1.2 µM): 96% (active)
- growth inhibition ([11]; at 3.7 µM): 96% (active)
- growth inhibition ([11]; at 11.0 µM): 96% (active)
- growth inhibition ([11]; at 33.0 µM): 97% (active)
- growth inhibition ([11]; at 100.0 µM): 97% (active)

Structure (SMILES): CCS(=O)(=O)c1ccc(/C=C/C=N/NC(=S)NCC(C)C)cc1
- growth inhibition ([12]; at 1.2 µM): 5%
- growth inhibition ([12]; at 3.7 µM): 3%
- growth inhibition ([12]; at 11.0 µM): -1%
- growth inhibition ([12]; at 33.0 µM): 3%
- growth inhibition ([12]; at 100.0 µM): 1%
- growth inhibition ([13]; at 1.2 µM): 0%
- growth inhibition ([13]; at 3.7 µM): -3%
- growth inhibition ([13]; at 11.0 µM): 5%
- growth inhibition ([13]; at 33.0 µM): -4%
- growth inhibition ([13]; at 100.0 µM): 4%
- growth inhibition ([14]; at 1.2 µM): 3%
- growth inhibition ([14]; at 3.7 µM): 5%
- growth inhibition ([14]; at 11.0 µM): 5%
- growth inhibition ([14]; at 33.0 µM): 6%
- growth inhibition ([14]; at 100.0 µM): -9%
- growth inhibition ([15]; at 1.2 µM): -2%
- growth inhibition ([15]; at 3.7 µM): 2%
- growth inhibition ([15]; at 11.0 µM): -2%
- growth inhibition ([15]; at 33.0 µM): 5%
- growth inhibition ([15]; at 100.0 µM): 44%
- growth inhibition ([16]; at 1.2 µM): 6%
- growth inhibition ([16]; at 3.7 µM): 3%
- growth inhibition [16, 17]: 5%
- growth inhibition ([16]; at 11.0 µM): -4%
- growth inhibition ([16]; at 33.0 µM): 10%
- growth inhibition [16, 18]: -7%
- growth inhibition ([16]; at 50.0 µM): 0.25%
- growth inhibition ([16]; at 100.0 µM): 5%
- growth inhibition ([1]; at 1.2 µM): 0%
- growth inhibition ([1]; at 3.7 µM): 1%
- growth inhibition [1, 17]: -25%
- growth inhibition ([1]; at 11.0 µM): 2%
- growth inhibition ([1]; at 33.0 µM): 3%
- growth inhibition [1, 18]: -24%
- growth inhibition ([1]; at 50.0 µM): 4.2%
- growth inhibition ([1]; at 100.0 µM): 4%
- growth inhibition ([2]; at 1.2 µM): 4%
- growth inhibition ([2]; at 3.7 µM): 3%
- growth inhibition ([2]; at 11.0 µM): 0%
- growth inhibition ([2]; at 33.0 µM): 5%
- growth inhibition ([2]; at 100.0 µM): 3%
- growth inhibition [3, 17]: 6%
- growth inhibition [3, 18]: 62%
- growth inhibition ([3]; at 50.0 µM): 77% (active)
- growth inhibition ([4]; at 1.2 µM): 2%
- growth inhibition ([4]; at 3.7 µM): -2%
- growth inhibition ([4]; at 11.0 µM): -3%
- growth inhibition ([4]; at 33.0 µM): 1%
- growth inhibition ([4]; at 100.0 µM): -7%
- growth inhibition [5, 17]: -7%
- growth inhibition [5, 18]: 9%
- growth inhibition ([5]; at 50.0 µM): -67.3%
- growth inhibition ([6]; at 1.2 µM): 3%
- growth inhibition ([6]; at 3.7 µM): 4%
- growth inhibition [6, 17]: -12%
- growth inhibition ([6]; at 11.0 µM): 0%
- growth inhibition ([6]; at 33.0 µM): 4%
- growth inhibition [6, 18]: 50%
- growth inhibition ([6]; at 50.0 µM): 39.1%
- growth inhibition ([6]; at 100.0 µM): 8%
- growth inhibition ([7]; at 1.2 µM): -8%
- growth inhibition ([7]; at 3.7 µM): -5%
- growth inhibition ([7]; at 11.0 µM): -17%
- growth inhibition ([7]; at 33.0 µM): -5%
- growth inhibition ([7]; at 100.0 µM): 55%
- growth inhibition ([8]; at 1.2 µM): 4%
- growth inhibition ([8]; at 3.7 µM): 0%
- growth inhibition ([8]; at 11.0 µM): -3%
- growth inhibition ([8]; at 33.0 µM): 13%
- growth inhibition ([8]; at 100.0 µM): 41%
- growth inhibition ([9]; at 1.2 µM): -4%
- growth inhibition ([9]; at 3.7 µM): 1%
- growth inhibition ([9]; at 11.0 µM): -24%
- growth inhibition ([9]; at 33.0 µM): 1%
- growth inhibition ([9]; at 100.0 µM): 48%
- growth inhibition [10, 17]: 8%
- growth inhibition [10, 18]: 43%
- growth inhibition ([10]; at 50.0 µM): 4%
